This passage reports growth inhibition results from the supplement of paper PMC8253809.

“And” between values parts separate entries of the source, which are not always exact repeats. Identical values can stand only once.

The test system of the assay is HGGX6 (H3.3 G34R paediatric high-grade glioma line). Description: growth inhibition (% activity, log2 RLU normalised to DMSO / staurosporine); higher = more growth inhibition. Conditions: 33 µM. The procedure, abridged: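 pHGG cell lines and H9-derived neural stem cells were grown on Geltrex-coated 384-well plates. Approved drugs were added by pin tool at a single final concentration of about 33 μM, in triplicate, for 7 days at 37 °C, 5% CO2. CellTiter-Glo luminescence was log2-transformed and normalised per plate to % activity between solvent and positive control wells. The growth-inhibition value is the median over replicates.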
For `O=C(O)c1cccnc1Nc1cccc(C(F)(F)F)c1`, the growth inhibition worked out at 2.52%.

With `C=C(c1ccc(C(=O)O)cc1)c1cc2c(cc1C)C(C)(C)CCC2(C)C`, the growth inhibition is 9.38%. For `CC1(C)S[C@@H]2[C@H](NC(=O)Cc3ccccc3)C(=O)N2[C@H]1C(=O)O` the value was 0.0221%; for `Cc1cn(C2C=CC(CO)O2)c(=O)[nH]c1=O` (centres undefined), -0.492%. For `CC(C)(C)C(=O)C(Oc1ccc(Cl)cc1)n1ccnc1` (centres undefined) the value was 4.74%. The value for `Cc1ccc(S(=O)(=O)NC(=O)NN2CCCCCC2)cc1` was 1.06%; that for `Cc1cc(C2CCCCC2)n(O)c(=O)c1` was 67.5% and 63.6%.

Turning to `OCCOCCN1CCN(C(c2ccccc2)c2ccc(Cl)cc2)CC1` (centres undefined), the growth inhibition was 3.73%. On to `Oc1c(Br)cc(Br)c2cccnc12`, for which the growth inhibition came to 1.93%. `COC(=O)C1=CO[C@@H](O[C@@H]2O[C@H](CO)[C@@H](O)[C@H](O)[C@H]2O)[C@@H]2C(CO)=CC[C@H]12`: the growth inhibition came to 2.37%. For `CCn1cc(C(=O)O)c(=O)c2ccc(C)nc21` the value was 0.278%; for `CCOC(=O)c1ccc(N)cc1`, -1.96%.

For the molecule `CCCN1CCCC[C@H]1C(=O)Nc1c(C)cccc1C`, the growth inhibition was found to be 1.44%. For `CC(C)[C@H]1CC[C@H](C(=O)N[C@H](Cc2ccccc2)C(=O)O)CC1` the value was 1.09%; for `NS(=O)(=O)c1cc2c(cc1Cl)NC(C(Cl)Cl)NS2(=O)=O` (centres undefined), 5.05%.

`COc1cc2c(cc1OC)CC(=O)N(CCCN(C)C[C@H]1Cc3cc(OC)c(OC)cc31)CC2`: the growth inhibition is 0.769%.

`CCCc1nc(C)c2c(=O)nc(-c3cc(S(=O)(=O)N4CCN(CC)CC4)ccc3OCC)[nH]n12`: the growth inhibition amounted to 2.02%. For `CCC(C)n1ncn(-c2ccc(N3CCN(c4ccc(OCC5COC(Cn6cncn6)(c6ccc(Cl)cc6Cl)O5)cc4)CC3)cc2)c1=O` (centres undefined) the value was 1.37%. Consider `Cc1onc(-c2ccccc2)c1-c1ccc(S(N)(=O)=O)cc1`, for which the growth inhibition came out at 2.37%. The value for `C#C[C@]1(O)CC[C@H]2[C@@H]3CCC4=CC(=O)CC[C@@H]4[C@H]3CC[C@@]21C` was 7.23%; that for `N=C(N)c1ccc(N=NNc2ccc(C(=N)N)cc2)cc1` was 4.38%.

`O[C@@H]1CO[C@H]2[C@@H]1OC[C@@H]2O`: the growth inhibition was found to be 0.785%. The value for `CC[C@H]1OC(=O)[C@H](C)[C@@H](O[C@H]2C[C@@](C)(OC)[C@@H](O)[C@H](C)O2)[C@H](C)[C@@H](O[C@@H]2O[C@H](C)C[C@H](N(C)C)[C@H]2O)[C@](C)(O)C[C@@H](C)[C@@H]2N[C@@H](COCCOC)O[C@H]([C@H]2C)[C@]1(C)O` was -1.07%; that for `CC(C)NCC(O)COc1cccc2ccccc12` (centres undefined) was 0.0936%; that for `N#CC1(c2ccc(NC(=O)c3cccnc3NCc3ccncc3)cc2)CCCC1` was 4.45%. The value for `Clc1ccc2c(c1)C(N1CCNCC1)=Nc1ccccc1O2` was -0.239%; that for `C=C1CCC(O)CC1=CC=C1CCCC2(C)C1CCC2C(C)CCCC(C)(C)O` (centres undefined) was 0.603%; that for `CC(=O)Oc1cc(C(F)(F)F)ccc1C(=O)O` was 0.0377%. `O=c1ccc2ccccc2o1`: the growth inhibition amounted to 0.845%.

Consider `Cc1c(O)c(=O)ccn1C`, for which the growth inhibition worked out at 1.77%. For `CN(C)CCC=C1c2ccccc2CCc2ccccc21` the value was 2.03%; for `CC(C)(C(=O)O)c1ccc(C(O)CCCN2CCC(C(O)(c3ccccc3)c3ccccc3)CC2)cc1` (centres undefined), -0.102%; for `C[C@@H](O)[C@H]1C(=O)N2C(C(=O)OCOC(=O)C(C)(C)C)=C(SC3CN(C4=NCCS4)C3)[C@H](C)[C@H]12`, 0.471%.

Turning to `Cc1c(Nc2ncccc2C(=O)O)cccc1C(F)(F)F`, the growth inhibition stood at 3.08%. For `CCCCCCCN(CC)CCCC(O)c1ccc(NS(C)(=O)=O)cc1` (centres undefined) the value was 0.985%; for `COc1ccccc1N1CCN(CCCNc2cc(=O)n(C)c(=O)n2C)CC1`, 0.543%. As for `Cc1ncc([N+](=O)[O-])n1CC(C)O` (centres undefined), the growth inhibition came to 0.138%. The value for `CC[C@H]1OC(=O)[C@H](C)[C@@H](O[C@H]2C[C@@](C)(OC)[C@@H](O)[C@H](C)O2)[C@H](C)[C@@H](O[C@@H]2O[C@H](C)C[C@H](N(C)C)[C@H]2O)[C@](C)(O)C[C@@H](C)/C(=N\OCOCCOC)[C@H](C)[C@@H](O)[C@]1(C)O` was 0.659%. As for `N=S(=O)(O)Cc1noc2ccccc12`, the growth inhibition is -1.72%.
